Data as given in publication PMC5700166.

Key:
[1] = target: T1, GST-Nv-NF-kB (Ser allele) (Nematostella vectensis, UniProt A7UNT2 2-411); assay: protein-binding microarray (PBM); PBM: ~300 nM protein, 6 mM HEPES pH 7.8, 80 mM KCl, 0.5 mM EDTA, 0.5 mM EGTA, 6% glycerol, 35 ng/ul poly-dIdC, 1% milk, 1 h, room temperature; Ap Aiptasia and Nv Nematostella (sea anemones) / Co Capsaspora / Aq Amphimedon (sponge) / Dm Drosophila / Hu human; RHD is the Rel homology domain; high values mean tight binding; settings: dsDNA, one strand shown
T1 sequence: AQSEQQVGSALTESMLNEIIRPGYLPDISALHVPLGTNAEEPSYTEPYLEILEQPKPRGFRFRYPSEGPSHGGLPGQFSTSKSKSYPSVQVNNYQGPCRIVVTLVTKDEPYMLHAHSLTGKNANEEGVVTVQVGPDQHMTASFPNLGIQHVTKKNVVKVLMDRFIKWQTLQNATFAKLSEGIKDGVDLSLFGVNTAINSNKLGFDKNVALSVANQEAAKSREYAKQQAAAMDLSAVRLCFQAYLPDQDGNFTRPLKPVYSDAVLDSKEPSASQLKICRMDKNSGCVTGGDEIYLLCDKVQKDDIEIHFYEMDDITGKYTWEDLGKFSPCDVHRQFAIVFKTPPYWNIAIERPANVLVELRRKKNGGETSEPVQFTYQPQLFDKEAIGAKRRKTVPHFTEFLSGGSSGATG

[2] = target: GST-Hu-p50 (Homo sapiens, UniProt P19838 7-356); assay: as above; settings: dsDNA, one strand shown
Chain of GST-Hu-p50 (P19838 7-356): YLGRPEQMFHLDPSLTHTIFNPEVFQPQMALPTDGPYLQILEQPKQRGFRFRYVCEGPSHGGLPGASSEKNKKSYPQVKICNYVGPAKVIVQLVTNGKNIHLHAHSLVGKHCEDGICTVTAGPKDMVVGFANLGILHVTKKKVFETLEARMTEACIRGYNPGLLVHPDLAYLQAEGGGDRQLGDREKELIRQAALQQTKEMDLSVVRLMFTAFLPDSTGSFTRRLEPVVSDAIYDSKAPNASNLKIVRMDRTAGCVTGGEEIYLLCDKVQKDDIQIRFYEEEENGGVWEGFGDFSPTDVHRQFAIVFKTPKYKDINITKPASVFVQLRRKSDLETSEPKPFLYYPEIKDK

Sequence	binding signal [1]	binding signal [2]
CCGATTAACATCAAGGGGAGTCCTGATGTTAATCGGGTCTTGATTCGCTTGACGCTGCTG	4.97 z-score	4.3 z-score
CCGATTAACATCAAATTCCCAAATGATGTTAATCGGGTCTTGATTCGCTTGACGCTGCTG	3.82 z-score	3.01 z-score
CCGATTAACATCAGGATTTTACCTGATGTTAATCGGGTCTTGATTCGCTTGACGCTGCTG	3.67 z-score	2.65 z-score
CCGATTAACATCAGGGGATAAAATGATGTTAATCGGGTCTTGATTCGCTTGACGCTGCTG	6.05 z-score	3.95 z-score
CCGATTAACATCACGGAAACCCCTGATGTTAATCGGGTCTTGATTCGCTTGACGCTGCTG	3.87 z-score	4.6 z-score
CCGATTAACATCAACGTATTCCCTGATGTTAATCGGGTCTTGATTCGCTTGACGCTGCTG	3.53 z-score	1.19 z-score
CCGATTAACATCAACTGGGAAAATGATGTTAATCGGGTCTTGATTCGCTTGACGCTGCTG	4.25 z-score	2 z-score
CCGATTAACATCACTAAAATCCCTGATGTTAATCGGGTCTTGATTCGCTTGACGCTGCTG	3.42 z-score	3.2 z-score
CCGATTAACATCAGTAATTCCCATGATGTTAATCGGGTCTTGATTCGCTTGACGCTGCTG	3.61 z-score	3 z-score
CCGATTAACATCAGGCCGTCCCCTGATGTTAATCGGGTCTTGATTCGCTTGACGCTGCTG	3.43 z-score	3.86 z-score
CCGATTAACATCAGGCATTTCCCTGATGTTAATCGGGTCTTGATTCGCTTGACGCTGCTG	3.99 z-score	3.68 z-score
CCGATTAACATCAGGCCATCCCCTGATGTTAATCGGGTCTTGATTCGCTTGACGCTGCTG	3.8 z-score	3.33 z-score
CCGATTAACATCAGGCTTCCCCCTGATGTTAATCGGGTCTTGATTCGCTTGACGCTGCTG	6.08 z-score	5.25 z-score
CCGATTAACATCAAAATTCCCAATGATGTTAATCGGGTCTTGATTCGCTTGACGCTGCTG	4.95 z-score	4.21 z-score
CCGATTAACATCAGGGGGTAACCTGATGTTAATCGGGTCTTGATTCGCTTGACGCTGCTG	3.93 z-score	4.28 z-score
CCGATTAACATCAGGGAAATTCATGATGTTAATCGGGTCTTGATTCGCTTGACGCTGCTG	5.89 z-score	4.4 z-score
CCGATTAACATCACCAAATTCCCTGATGTTAATCGGGTCTTGATTCGCTTGACGCTGCTG	6.26 z-score	4.49 z-score
CCGATTAACATCACCAAAATCCCTGATGTTAATCGGGTCTTGATTCGCTTGACGCTGCTG	2.71 z-score	2.9 z-score
CCGATTAACATCAGATTTCCCACTGATGTTAATCGGGTCTTGATTCGCTTGACGCTGCTG	3.83 z-score	2.99 z-score
CCGATTAACATCAGGAGTTACCCTGATGTTAATCGGGTCTTGATTCGCTTGACGCTGCTG	1.4 z-score	2.44 z-score
CCGATTAACATCAGGGTATTACCTGATGTTAATCGGGTCTTGATTCGCTTGACGCTGCTG	4.88 z-score	3.33 z-score
CCGATTAACATCAGGGAATTCGATGATGTTAATCGGGTCTTGATTCGCTTGACGCTGCTG	4.38 z-score	2.58 z-score
CCGATTAACATCAGGAAATTTCCTGATGTTAATCGGGTCTTGATTCGCTTGACGCTGCTG	2.16 z-score	2.5 z-score
CCGATTAACATCAGGGGGTAAAATGATGTTAATCGGGTCTTGATTCGCTTGACGCTGCTG	6.35 z-score	4.51 z-score
CCGATTAACATCAAACAAACCCCTGATGTTAATCGGGTCTTGATTCGCTTGACGCTGCTG	2.48 z-score	3.95 z-score

Sequence	binding signal [1]	binding signal [2]
CCGATTAACATCACCTTCCCCCCTGATGTTAATCGGGTCTTGATTCGCTTGACGCTGCTG	5.23 z-score	4.59 z-score
CCGATTAACATCAGATACCCCCCTGATGTTAATCGGGTCTTGATTCGCTTGACGCTGCTG	4.05 z-score	4.1 z-score
CCGATTAACATCAGGGGGTTAACTGATGTTAATCGGGTCTTGATTCGCTTGACGCTGCTG	4.34 z-score	4.57 z-score
CCGATTAACATCATCCCCGTGTCTGATGTTAATCGGGTCTTGATTCGCTTGACGCTGCTG	2.84 z-score	2.68 z-score
CCGATTAACATCACGGAGTTCCCTGATGTTAATCGGGTCTTGATTCGCTTGACGCTGCTG	1.77 z-score	1.87 z-score
CCGATTAACATCAAGGACTTCCCTGATGTTAATCGGGTCTTGATTCGCTTGACGCTGCTG	2.77 z-score	2.42 z-score
CCGATTAACATCAAAATAATCCCTGATGTTAATCGGGTCTTGATTCGCTTGACGCTGCTG	3.57 z-score	3.58 z-score
CCGATTAACATCAACATGGGAAATGATGTTAATCGGGTCTTGATTCGCTTGACGCTGCTG	2.18 z-score	1.56 z-score
CCGATTAACATCAGGATCTCCCCTGATGTTAATCGGGTCTTGATTCGCTTGACGCTGCTG	5.15 z-score	4.48 z-score
CCGATTAACATCAGGGGATCCCATGATGTTAATCGGGTCTTGATTCGCTTGACGCTGCTG	6.24 z-score	4.5 z-score
CCGATTAACATCACCCGATTCCCTGATGTTAATCGGGTCTTGATTCGCTTGACGCTGCTG	4.07 z-score	2.39 z-score
CCGATTAACATCAGGGACCGCCCTGATGTTAATCGGGTCTTGATTCGCTTGACGCTGCTG	1.35 z-score	3.16 z-score
CCGATTAACATCACGGGGTTCCCTGATGTTAATCGGGTCTTGATTCGCTTGACGCTGCTG	1.48 z-score	2.59 z-score
CCGATTAACATCACAGGGAATTCTGATGTTAATCGGGTCTTGATTCGCTTGACGCTGCTG	4.96 z-score	4.29 z-score
CCGATTAACATCACGAGTTTCCCTGATGTTAATCGGGTCTTGATTCGCTTGACGCTGCTG	5.41 z-score	2.39 z-score
CCGATTAACATCAACGCCCCCCCTGATGTTAATCGGGTCTTGATTCGCTTGACGCTGCTG	4.55 z-score	4.25 z-score
CCGATTAACATCAGGGAGATTTATGATGTTAATCGGGTCTTGATTCGCTTGACGCTGCTG	4.27 z-score	4.86 z-score
CCGATTAACATCAAAAAATGCCCTGATGTTAATCGGGTCTTGATTCGCTTGACGCTGCTG	1.9 z-score	3.14 z-score
CCGATTAACATCAGGGGGGCACCTGATGTTAATCGGGTCTTGATTCGCTTGACGCTGCTG	2 z-score	3.33 z-score
CCGATTAACATCAGGGAGTCCCATGATGTTAATCGGGTCTTGATTCGCTTGACGCTGCTG	2.92 z-score	3.1 z-score
CCGATTAACATCAGGGGAGCACCTGATGTTAATCGGGTCTTGATTCGCTTGACGCTGCTG	3.94 z-score	4.33 z-score
CCGATTAACATCAGAAAATCCCATGATGTTAATCGGGTCTTGATTCGCTTGACGCTGCTG	3.29 z-score	3.86 z-score
CCGATTAACATCAGGGGGTGAAATGATGTTAATCGGGTCTTGATTCGCTTGACGCTGCTG	4.3 z-score	4.19 z-score
CCGATTAACATCAAGGGATTTCCTGATGTTAATCGGGTCTTGATTCGCTTGACGCTGCTG	3.4 z-score	3.68 z-score
CCGATTAACATCACGTAAATCCCTGATGTTAATCGGGTCTTGATTCGCTTGACGCTGCTG	2.27 z-score	2.23 z-score

Sequence	binding signal [1]	binding signal [2]
CCGATTAACATCAGGGAATGACCTGATGTTAATCGGGTCTTGATTCGCTTGACGCTGCTG	1.65 z-score	2.08 z-score
CCGATTAACATCAGGGACAACCCTGATGTTAATCGGGTCTTGATTCGCTTGACGCTGCTG	3.39 z-score	2.91 z-score
CCGATTAACATCAAATTCCCGTATGATGTTAATCGGGTCTTGATTCGCTTGACGCTGCTG	4.51 z-score	3.02 z-score
CCGATTAACATCAGGGGACGCACTGATGTTAATCGGGTCTTGATTCGCTTGACGCTGCTG	4.02 z-score	4.28 z-score
CCGATTAACATCAGACCTCCCCCTGATGTTAATCGGGTCTTGATTCGCTTGACGCTGCTG	4.4 z-score	3.87 z-score
CCGATTAACATCAATGTCCCCCCTGATGTTAATCGGGTCTTGATTCGCTTGACGCTGCTG	4.42 z-score	3.89 z-score
CCGATTAACATCAGGGATAACCCTGATGTTAATCGGGTCTTGATTCGCTTGACGCTGCTG	1.1 z-score	2.62 z-score
CCGATTAACATCAGAAATTACCATGATGTTAATCGGGTCTTGATTCGCTTGACGCTGCTG	3.08 z-score	2.24 z-score
CCGATTAACATCAGGGGATTAGATGATGTTAATCGGGTCTTGATTCGCTTGACGCTGCTG	6.46 z-score	4.35 z-score
CCGATTAACATCACGTTCCCCCCTGATGTTAATCGGGTCTTGATTCGCTTGACGCTGCTG	5.78 z-score	5.15 z-score
CCGATTAACATCAAGGGGGTAAATGATGTTAATCGGGTCTTGATTCGCTTGACGCTGCTG	4.81 z-score	4.37 z-score
CCGATTAACATCAGGGGATCTACTGATGTTAATCGGGTCTTGATTCGCTTGACGCTGCTG	5.35 z-score	4.5 z-score
CCGATTAACATCACCGAATTTGGTGATGTTAATCGGGTCTTGATTCGCTTGACGCTGCTG	1.14 z-score	2.09 z-score
CCGATTAACATCAGAAATTTTCCTGATGTTAATCGGGTCTTGATTCGCTTGACGCTGCTG	1.33 z-score	2.13 z-score
CCGATTAACATCAAATCTTTCCCTGATGTTAATCGGGTCTTGATTCGCTTGACGCTGCTG	6.25 z-score	3.68 z-score
CCGATTAACATCACGGGACCCCCTGATGTTAATCGGGTCTTGATTCGCTTGACGCTGCTG	3.8 z-score	3.54 z-score
CCGATTAACATCACCCCTCCCCCTGATGTTAATCGGGTCTTGATTCGCTTGACGCTGCTG	4.65 z-score	4.06 z-score
CCGATTAACATCAGGACTTTACCTGATGTTAATCGGGTCTTGATTCGCTTGACGCTGCTG	2.66 z-score	2.67 z-score
CCGATTAACATCACGGAAGTCCCTGATGTTAATCGGGTCTTGATTCGCTTGACGCTGCTG	5.32 z-score	4.43 z-score
CCGATTAACATCAGGAGATTCCCTGATGTTAATCGGGTCTTGATTCGCTTGACGCTGCTG	4.04 z-score	4.59 z-score
CCGATTAACATCAAAACTTCCCATGATGTTAATCGGGTCTTGATTCGCTTGACGCTGCTG	3.45 z-score	2.96 z-score
CCGATTAACATCAGGGAAAGTAATGATGTTAATCGGGTCTTGATTCGCTTGACGCTGCTG	5.14 z-score	3.58 z-score
CCGATTAACATCACGGGAACCCCTGATGTTAATCGGGTCTTGATTCGCTTGACGCTGCTG	2.26 z-score	3.43 z-score
